The record followed here is PubChem BioAssay (Tox21).

Values without a mark were called inactive. Records with an inconclusive call do not appear. Active and inactive are the calls of the source. Unless noted, the call rests on the fitted dose curve; in most records, active means well fitted curve in the direction sought with a large enough effect in the repeat runs; inconclusive means weak or mixed curves; inactive means no such curve, though single readings can be large; an effect the other way counts as inactive or inconclusive.

Assay [1] is described as follows: qHTS assay to identify small molecule agonists of the sonic hedgehog signaling (Shh) pathway - cell viability counter screen (AID 1259366). Further: nearly all actives have a fitted effect of over 50% in size. In short, it runs like this: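 Fluorescence from CellTiter-Fluor reports live cells in this counter screen. NIH/3T3-derived Gli1-Luc reporter cells receive test compounds for 24hr at 37C; reagent goes in at 23hr.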
Assay [2] can be described thus: qHTS assay to identify small molecule antagonists of the sonic hedgehog signaling (Shh) pathway - cell viability counter screen (AID 1259367). Further: nearly all actives have a fitted effect of over 55% in size. Put shortly:
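Tox21 library chemicals were tested on a Gli1-Luc NIH/3T3 clone (2,000 cells/well) stimulated by conditioned medium; viability was quantified as fluorescence from CellTiter-Fluor reagent added at 23 hr.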

Assay [3] can be described thus: qHTS assay to identify small molecule agonists of the sonic hedgehog signaling (Shh) pathway (AID 1259368; calls by dose curve;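 further: NIH/3T3-derived 3T3Gli1-Luc cells carrying a stable Gli1-driven firefly luciferase reporter; series mostly up to about 92 µM; nearly all actives have a fitted effect of over 15% in size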). In short, it runs like this: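 Quantitative high-throughput format using a Gli1-driven firefly luciferase reporter line derived from NIH/3T3 cells. After a 24 hr compound treatment at 37 C and 5% CO2, luminescence reported Gli1 response element activity.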
Background: In qHTS, concentration-response curves come from the screen itself.

The target in assay [4] is Estrogen receptor beta (Homo sapiens) (UniProt Q92731). As to the kind of experiment: qHTS assay to identify small molecule agonists of the estrogen receptor beta (ER-beta) signaling pathway (AID 1259377; active means well fitted activation curve with a large enough effect in the signal ratio in the repeat runs, not every such curve was filed as active; the % refers to the signal ratio). In short, it runs like this: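 Screening used GripTite ER-beta-UAS-bla cells held in 2% charcoal-stripped FBS medium. After overnight (16 hr) compound incubation at 37C, beta-lactamase activity was detected with a FRET substrate by fluorescence.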
Estrogen receptor beta (Homo sapiens), sequence (Q92731 whole entry, looked up): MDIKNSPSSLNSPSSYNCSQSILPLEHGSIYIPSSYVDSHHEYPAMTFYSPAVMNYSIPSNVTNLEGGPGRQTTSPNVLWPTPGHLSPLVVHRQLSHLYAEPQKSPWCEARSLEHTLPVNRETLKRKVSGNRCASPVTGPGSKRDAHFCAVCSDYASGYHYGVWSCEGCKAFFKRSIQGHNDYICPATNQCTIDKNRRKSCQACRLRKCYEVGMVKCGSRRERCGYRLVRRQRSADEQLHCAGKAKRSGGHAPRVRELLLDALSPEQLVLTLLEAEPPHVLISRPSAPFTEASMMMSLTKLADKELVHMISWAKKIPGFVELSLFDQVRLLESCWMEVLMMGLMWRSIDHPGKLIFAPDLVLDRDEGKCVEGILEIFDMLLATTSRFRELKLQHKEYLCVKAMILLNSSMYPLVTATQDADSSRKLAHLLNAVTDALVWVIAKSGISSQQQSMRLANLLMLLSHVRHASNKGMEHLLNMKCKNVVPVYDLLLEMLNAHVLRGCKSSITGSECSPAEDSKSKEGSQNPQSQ

Assay [5] has the same target. As to the kind of experiment: qHTS assay to identify small molecule antagonists of the estrogen receptor beta (ER-beta) signaling pathway (AID 1259378; active means well fitted inhibition curve with a large enough effect in the signal ratio in the repeat runs, not every such curve was filed as active; the % refers to the signal ratio). Put shortly: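 ER-beta-UAS-bla HEK293T cells in 2% charcoal-stripped FBS medium treated with compound plus 1nM final 17-beta-estradiol for 16 hr at 37C. Beta-lactamase reporter read by FRET substrate fluorescence after 2 hours at room temperature.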

Assay [6] is described as follows: qHTS assay to identify small molecule agonists of the androgen receptor (AR) signaling pathway in the presence of an antagonist - cell viability counter screen (AID 1259379).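 Further: MDA-kb2 human breast cancer cells carrying an MMTV luciferase reporter; series mostly up to about 92 µM; nearly all actives have a fitted effect of over 25% in size.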 Put shortly:
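Nilutamide-containing (3.0uM final) MDA-kb2 cultures, 3,000 cells/well, were treated with compounds across 15 concentrations. After 16 hr at 37C with no CO2, cell viability was determined by CellTiter-Fluor fluorescence in the luciferase assay wells.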

Assay [7] in a line: qHTS assay to identify small molecule agonists of the estrogen receptor beta (ER-beta) signaling pathway - cell viability counter screen (AID 1259380). Further: nearly all actives have a fitted effect of over 30% in size. In short, it runs like this: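 Steps: plate ER-beta-UAS-bla HEK293T cells, rest 6 hr; add compounds in DMSO; incubate 16 hr at 37C, 5% CO2; add FRET substrate 2 hr; add CellTiter-Glo, wait 30 min at room temperature; read luminescence.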

A short description of assay [8]: qHTS assay to identify small molecule antagonists of the estrogen receptor beta (ER-beta) signaling pathway - cell viability counter screen (AID 1259382). Further: series mostly up to about 92 µM; nearly all actives have a fitted effect of over 55% in size. Put shortly:
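Viability is scored by CellTiter-Glo luminescence (30 min, room temperature) in ER-beta-UAS-bla HEK293T wells already read for reporter fluorescence. Compound exposure lasts 16 hr at 37C alongside 1nM 17-beta-estradiol in charcoal-stripped serum medium.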

The nature of assay [9]: qHTS assay to identify small molecule antagonists of the sonic hedgehog signaling (Shh) pathway (AID 1259369; calls by dose curve; further: nearly all actives have a fitted effect of over 45% in size; further: potency means the concentration at half of the fitted maximal effect). In short, it runs like this:
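Stable Gli1-Luc reporter NIH/3T3 clone; quantitative HTS in stimulated mode with conditioned medium. Luminescence measured after 24hr compound treatment at 37 C.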

Assay [10] has as its target Androgen receptor (Homo sapiens) (UniProt P10275). As to the kind of experiment: qHTS assay to identify small molecule agonists of the androgen receptor (AR) signaling pathway in the presence of an antagonist (AID 1259381; calls by dose curve; further: nearly all actives have a fitted effect of over 15% in size). Put shortly:
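Reporter-gene luminescence from MDA-kb2 cells exposed 16hr at 37C (0% CO2) to 15-point compound titrations with 3.0uM final nilutamide as AR antagonist.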

Androgen receptor (Homo sapiens), sequence (P10275 whole entry, looked up): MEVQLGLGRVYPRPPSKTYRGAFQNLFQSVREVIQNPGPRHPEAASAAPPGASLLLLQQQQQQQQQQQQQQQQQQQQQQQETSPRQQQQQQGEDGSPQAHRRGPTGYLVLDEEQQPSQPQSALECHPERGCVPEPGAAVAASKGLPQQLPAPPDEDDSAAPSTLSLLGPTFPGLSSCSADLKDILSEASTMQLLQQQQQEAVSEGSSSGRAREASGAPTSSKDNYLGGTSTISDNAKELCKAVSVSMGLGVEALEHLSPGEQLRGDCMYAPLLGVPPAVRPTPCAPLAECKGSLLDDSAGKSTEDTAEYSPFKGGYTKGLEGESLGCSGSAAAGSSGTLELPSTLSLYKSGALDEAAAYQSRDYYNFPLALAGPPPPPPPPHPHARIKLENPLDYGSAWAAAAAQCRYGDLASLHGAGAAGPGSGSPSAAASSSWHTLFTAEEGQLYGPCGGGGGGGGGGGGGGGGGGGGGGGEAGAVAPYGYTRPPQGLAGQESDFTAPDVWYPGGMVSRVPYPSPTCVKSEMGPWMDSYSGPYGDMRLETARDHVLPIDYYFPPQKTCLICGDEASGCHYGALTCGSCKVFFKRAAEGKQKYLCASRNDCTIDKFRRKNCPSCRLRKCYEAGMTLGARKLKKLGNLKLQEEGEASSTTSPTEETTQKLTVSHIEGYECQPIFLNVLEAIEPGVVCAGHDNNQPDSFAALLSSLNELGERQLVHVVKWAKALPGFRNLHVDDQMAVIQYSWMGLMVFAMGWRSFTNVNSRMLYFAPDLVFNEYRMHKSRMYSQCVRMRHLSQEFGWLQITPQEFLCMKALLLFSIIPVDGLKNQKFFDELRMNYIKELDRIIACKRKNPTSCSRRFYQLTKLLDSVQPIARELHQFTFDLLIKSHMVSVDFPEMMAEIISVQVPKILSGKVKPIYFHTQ

In the case of `COc1ccccc1N1CCN(CC(O)COc2cc(OC)c(OC)c(OC)c2)CC1` (configuration not stated), the result in [1], in assay [2], in assay [3], in assay [5], in [6] and in [8] was inactive. Further, the Potency entry in [4] and in assay [7] was “inactive” in each case.

For the compound `O=C(O)Cc1ccccc1Oc1ccc(Cl)cc1Cl`, the call in assay [1], in [2], in assay [3], in assay [6] and in [8] was inactive. The Potency entry in assay [9] is “inactive”.

As for `CCNC(=O)C(C)OC(=O)Nc1ccccc1` (configuration not stated), the compound was called inactive in [1], in [2], in [3], in [5], in [6] and in assay [8]. The Potency result in assay [4] and in assay [7] was “inactive” in each case.

With `CC(=O)c1ccc2ccc3ccccc3c2c1`, the outcome in assay [1], in assay [2], in assay [3], in assay [6] and in assay [8] was inactive. For the same compound, the Potency result in assay [9] is “inactive”.

For the compound `CCCC(=O)CC`, the outcome in [1], in assay [2], in assay [3], in assay [5], in [6] and in assay [8] was inactive. The Potency entry in [4] and in assay [7] was “inactive” each time.

Regarding `C[C@@H]1CCC[C@H](C)N1CCCC(O)(c1ccccc1)c1ccccn1` (some centres not stated), the call in assay [1], in [2], in [3], in assay [5], in [6] and in assay [10] was inactive. For the same compound, the compound was classed as inactive in [8]. Further, the Potency result in assay [4] and in [7] was “inactive” throughout.

As to `CC(C)OC(=O)C(C(=O)OC(C)C)=C1SC=CS1`, the call in assay [1], in assay [2], in [3], in assay [6] and in assay [8] was inactive. The Potency in [9] was 4.73 µM (active).

Turning to `CCCOc1ccc(C(=O)OCCN(CC)CC)cc1N`, the compound was called inactive in [1], in assay [2], in [3], in assay [5], in assay [6] and in [8]. Also, the Potency entry in [4] and in [7] was “inactive” each time.

Consider `CC(C)=CCC/C(C)=C\C#N`, for which the compound was classed as inactive in assay [1], in assay [2], in assay [3], in assay [6] and in [8]. Besides, in [9], the Potency result was “inactive”.

As to `O=c1c(O)c(O)c1=O`, the call in assay [1], in assay [2], in assay [3], in assay [6] and in assay [8] was inactive. For the same compound, the Potency result in assay [9] was “inactive”.

In the case of `COC(=O)c1ccccc1Cl`, the compound was classed as inactive in assay [1], in assay [2], in assay [3], in assay [5], in assay [6] and in [8]. Further, the Potency result in assay [4] and in assay [7] was “inactive” in each case.

For `CC/C=C\CCOC(=O)c1ccccc1`, the outcome in [1], in assay [2], in assay [3], in assay [6], in assay [10] and in assay [8] was inactive. The Potency result in assay [9] is “inactive”.

As to `CCCCCCCC(=O)N(C)C`, the compound was called inactive in [1], in [2], in [3], in assay [5], in [6] and in assay [8]. Further, the Potency result in assay [4] and in [7] was “inactive” in each case.

For `CC(C)(Sc1cc(C(C)(C)C)c(O)c(C(C)(C)C)c1)Sc1cc(C(C)(C)C)c(O)c(C(C)(C)C)c1`, the compound was called inactive in assay [1], in assay [2], in assay [3], in [5], in assay [6] and in assay [8]. Also, the Potency entry in assay [4] and in assay [7] was “inactive” throughout.

Regarding `CC(=O)OC1CCC(C(C)(C)C)CC1` (configuration not stated), the compound was called inactive in [1], in [2], in [3], in assay [6], in [10] and in [8]. Further, the Potency entry in assay [9] is “inactive”.

For the compound `CC(CN1CC(=O)NC(=O)C1)N1CC(=O)NC(=O)C1` (configuration not stated), the compound was classed as inactive in assay [1], in assay [2], in [3], in assay [5], in [6] and in assay [10]. Further, in assay [8], the call was inactive. The Potency result in [4] and in assay [7] was “inactive” throughout.

For the compound `COc1ccc(Cl)cc1C`, the compound was classed as inactive in [1], in assay [2], in [3], in [5], in assay [6] and in [8]. Also, the Potency entry in assay [4] and in [7] was “inactive” each time.

In the case of `C=CC(=O)OCCOCCOCC`, the compound was classed as inactive in assay [1], in [2], in [3], in [5], in assay [6] and in assay [8]. Besides, the Potency entry in assay [4] and in [7] was “inactive” throughout.

In the case of `Cc1nc2ccc(Cl)cc2[nH]1`, the outcome in assay [1], in [2], in assay [3], in assay [5], in assay [6] and in assay [8] was inactive. For the same compound, the Potency result in assay [4] and in assay [7] was “inactive” each time.

Regarding `CCCCCCCCCCCCCC(=O)OCC`, the call in [1], in [2], in [3], in assay [6] and in assay [8] was inactive. Further, the Potency entry in assay [9] was “inactive”.

Turning to `CC1=C(O)C(=O)CO1`, the call in [1], in assay [2], in assay [3], in assay [5], in [6] and in assay [8] was inactive. Moreover, the Potency result in assay [4] and in assay [7] was “inactive” each time.

Consider `C=CCCCCCCCCOC(C)=O`, for which the call in assay [1], in assay [2], in assay [3], in assay [5], in [6] and in assay [8] was inactive. Moreover, the Potency entry in assay [4] and in assay [7] was “inactive” in each case.

As to `COC(=O)c1ccc(C(=O)O)cc1`, the result in assay [1], in [2], in assay [3], in assay [5], in assay [6] and in assay [8] was inactive. Further, the Potency result in [4] and in assay [7] was “inactive” throughout.

Regarding `CCOc1ccccc1OCCN[C@H](C)Cc1ccc(OC)c(S(N)(=O)=O)c1`, the outcome in assay [1], in assay [2], in assay [3], in [5], in assay [6] and in [8] was inactive. The Potency entry in assay [4] and in [7] was “inactive” each time.

For the compound `CCCCCC(=O)CC`, the compound was classed as inactive in assay [1], in assay [2], in assay [3], in assay [6] and in assay [8]. Moreover, the Potency result in assay [9] was “inactive”.

Regarding `COC(=O)c1c(C)cc(O)c(C)c1O`, the compound was classed as inactive in [1], in assay [2], in [3], in [5], in [6] and in assay [8]. Moreover, the Potency entry in [4] and in [7] was “inactive” throughout.

Consider `CC(C)C(=O)Nc1cccc(C2CN3CCSC3=N2)c1` (configuration not stated), for which the result in [1], in [2], in [3], in assay [5], in [6] and in assay [10] was inactive. Besides, the result in assay [8] was inactive. The Potency entry in [4] and in assay [7] was “inactive” in each case.

Regarding `CCOC(=O)[C@H](CCc1ccccc1)N[C@H]1CS[C@H](c2cccs2)CN(CC(=O)O)C1=O`, the compound was called inactive in assay [1], in assay [2], in [3], in [6], in assay [10] and in assay [8]. Further, the Potency result in assay [9] is “inactive”.

Consider `CCCC(C)C(O)CC` (configuration not stated), for which the compound was called inactive in assay [1], in assay [2], in assay [3], in assay [5], in assay [6] and in assay [8]. For the same compound, the Potency result in assay [4] and in [7] was “inactive” each time.

Consider `O=P(O)(O)C(O)(Cc1cccnc1)P(=O)(O)O`, for which the call in assay [1], in assay [2], in assay [3], in [6] and in [8] was inactive. Further, in assay [9], the Potency result was “inactive”.

For the compound `Nc1nc(Cl)cc(Cl)n1`, the result in assay [1], in assay [2], in assay [3], in [5], in [6] and in assay [8] was inactive. Further, the Potency entry in assay [4] and in assay [7] was “inactive” in each case.

As to `N=C(N)N`, the compound was classed as inactive in assay [1], in assay [2], in [3], in assay [6] and in assay [8]. Also, the Potency result in assay [9] and in [7] was “inactive” in each case.

For `C/C(=N\O)c1ccc(OCC(=O)N2CCCCC2)cc1`, the result in [1], in assay [2], in assay [5], in assay [6], in assay [10] and in [8] was inactive. Moreover, the Potency entry in assay [4] and in [7] was “inactive” in each case.
